Reference: PubChem BioAssay AID1159580 (chemical genetic matrix, 2015)
About 2,000 (36%) of roughly 5,500 compounds were called active. Inconclusive results (about 18%) are left out. Cut-off read from the data, not from the text of the source: active = normalized growth mostly below about 0.91 (no sharp cut-off); inconclusive = no clear call, values can overlap the other calls; inactive = mostly above about 0.92. The list shows a part of the results.

Experiment: chemical genetic growth profiling, strain panel (AID 1159580);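 note: tested at 20 µM; growth read once vehicle control cultures reached saturation at 30 °C; 1 = growth at the plate median or of vehicle wells; lower values mean less growth of the strain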
Conditions: S. cerevisiae deletion strains, growth OD

Measured: normalized growth

C#C[C@@H]1CC2C3CCC4=C[C@@H](OC(C)=O)CCC4C3CC[C@]2(C)[C@H]1OC(C)=O (stereo partly drawn)
inactive: locus YHR030C, strain SLT2, hits give low values 1 | locus YHR079C, strain IRE1, hits give low values 0.929 | locus YJL095W, strain BCK1, hits give low values 0.951 | locus YJR066W, strain TOR1, hits give low values 0.947 | locus YLR113W, strain HOG1, hits give low values 0.912 | locus YNL183C, strain NPR1, hits give low values 0.903 | locus YOR231W, strain MKK1, hits give low values 0.946 | locus YPL256C, strain CLN2, hits give low values 0.936
